PubChem BioAssay
For some assays here: Measured potencies and affinities stand elsewhere. Activity calls are given as the source filed them. How the calls were made is not given here.

target: Plasmodium falciparum protein kinase 6 (PK6, PF3D7_1337100) (UniProt Q8IDW1); test: PfPK6 kinase inhibitors, biochemical, TCAMS library (AID 1159586); conditions: recombinant PfPK6, Kinase-Glo ATP depletion luminescence
Sequence (Q8IDW1 1-305): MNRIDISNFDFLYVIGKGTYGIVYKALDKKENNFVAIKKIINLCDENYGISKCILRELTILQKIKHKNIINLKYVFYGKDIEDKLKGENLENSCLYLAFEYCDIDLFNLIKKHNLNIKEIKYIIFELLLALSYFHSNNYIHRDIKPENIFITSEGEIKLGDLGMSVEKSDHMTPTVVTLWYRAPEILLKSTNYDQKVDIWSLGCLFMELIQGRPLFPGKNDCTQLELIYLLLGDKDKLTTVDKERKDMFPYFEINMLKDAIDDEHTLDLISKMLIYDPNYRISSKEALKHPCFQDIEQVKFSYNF

outcome, inactive:
CN1CCN(CCCN(Cc2ccc(-c3cccc(CNCc4ccc5c(c4)OCO5)c3)cc2)C(=O)NC2CCCCC2)CC1
Cc1[nH]c(C)c(-c2ccc(CCc3ccc(F)cc3F)cc2)c(=O)c1Cl
Cc1cc(OCCCN2CCC(NS(=O)(=O)c3cccc(Br)c3)CC2)c2ccccc2n1
CC(C)NCc1ccc(-c2cccc(NC(=O)c3cccc(C#N)c3)c2)cc1
CC(C)C[C@H](NC(=O)c1cc2ccccc2s1)C(=O)N[C@H]1CCN(Cc2ccc(OCCN3CCNCC3)c3ccccc23)C1
COc1ccc(OCCCCON2C(N)=NC(N)=NC2(C)C)cc1
Cc1ccc(C(=O)Nc2ccc(Cl)c(N3CCN(CCc4ccccc4)CC3)c2)cc1
Cc1ccc(C(C(=O)Nc2ccc(N3CCNCC3)c(Cl)c2)c2ccccc2)cc1 (stereo not given)
COc1cc(CNCCCCCCNCc2cc(OC)cc3ccccc23)c2ccccc2c1
COc1cc(C(=O)N2CC[C@@H](CCN3CCC4(CC3)CN(S(C)(=O)=O)c3ccccc34)C[C@H]2Cc2ccc(Cl)c(Cl)c2)cc(OC)c1OC
Cc1ccc2c(NN=CC=Cc3ccccc3)cc(C)nc2c1
OCCN1CCN(Cc2ccc(-c3ccc(-c4nc5ccc(C(F)(F)F)cc5[nH]4)s3)cc2)CC1
NC1=NC2(CCCCC2)N(OCCCOc2cccc3ccccc23)C(N)=N1
Cc1cccc2[nH]c(-c3cccc(-c4ccc(NC(=O)Cc5ccon5)cc4)c3)nc12
COc1ccc2nccc([C@@H](O)CN3CCC(NC(=O)c4cc5ccccc5[nH]4)CC3)c2c1
O=C(NCCc1ccc(Cl)c(Cl)c1)C1CCCN(C(=O)c2ccc(O)c(-c3ccc(Cl)c(Cl)c3)c2)C1 (stereo not given)
CCCc1cc(Cc2cnc(N)nc2N)cc(CCC)c1OCCCCCC(=O)OCC
CCCCc1ccc(-c2ccc(-c3c(C)[nH]c(C)c(Br)c3=O)cn2)cc1
Cc1cc(NN=Cc2ccccn2)c2cc(C(F)(F)F)ccc2n1
O=C(Nc1ccsc1)Nc1cccc(-c2cccc(-c3nc4ccc(C(F)(F)F)cc4[nH]3)c2)c1
COc1cc(NC(=O)C(c2ccc(Cl)cc2)C(C)C)cc(OC)c1 (stereo not given)
CC(C)(C)C1CC(=O)C[C@@H]2C(=O)N(c3ccc(Br)cc3)C(=O)[C@H]12 (stereo not given in full)
COc1ccc(O)c(C(=O)c2cc(C(=O)NC3CCCCC3)c(=O)n(C3CCCCC3)c2)c1
COc1ccccc1NC(=O)Nc1ccc(-c2ccc(-c3nc4c(C)cccc4[nH]3)s2)cc1
COc1cc2c(C3CCN(CC4CCC(NC(=O)/C=C/c5ccc(Cl)c(Cl)c5)CC4)CC3)c[nH]c2cn1 (stereo not given)
COCC(C)n1c(SCC(=O)Nc2cc(C(F)(F)F)ccc2Cl)nc2ccccc2c1=O (stereo not given)
COc1ccc(-n2cc(CNCCCn3ccnc3)c(-c3cccc(F)c3)n2)cc1
COc1cc(Cc2cnc(N)nc2N)cc(OCCCCC2SC(=O)NC2=O)c1OC (stereo not given)
COc1ccc2nccc([C@@H](O)CN3CCC(NCc4nc5cc(F)ccc5o4)CC3)c2c1
N=C(N)c1cc(Br)cc(NC(=O)Nc2cc(Br)cc(C(=N)N)c2)c1
CS(=O)(=O)c1ccc(CNCc2ccc(-c3cccc(-c4nc5ccc(F)cc5[nH]4)c3)cc2)cc1
CC(C)(C)c1ccc(NC(=O)c2cccc(CN3CCN(Cc4cccc(O)c4)CC3)c2)cc1
COc1cc(C(=O)NC2CCN(Cc3ccccc3)CC2)ccc1-c1cc2cc(Cl)c(Cl)cc2[nH]1
COc1cc(NC(=O)c2sc(-c3ccc(Cl)cc3)cc2NC(=O)CN2CCCC2)ccc1OCCN1CCCC1
O=[N+]([O-])c1ccc(Nc2nc(NN=Cc3ccc(-c4ccc([N+](=O)[O-])cc4)o3)nc(Nc3ccccc3)n2)cc1
CN1CCN(CCCN(Cc2ccc(-c3cccc(CNC4CCCC4)c3)cc2)C(=O)/C=C/c2ccccc2)CC1
CC(C)(C)c1ccc(CN2CCCCC(NC(=O)c3cc(-c4cccc(Cl)c4)cs3)C2)cc1 (stereo not given)
O=C(NCc1cccc(F)c1)Nc1cccc(-c2ccc(-c3nc4ccc(F)cc4[nH]3)cc2)c1
CCCCCC(=O)N1CCOC(CCN2CCc3c(c4ccccc4n3C)C2)(c2ccc(Cl)c(Cl)c2)C1 (stereo not given)
CC(=O)Oc1c(C2CCN(CCCCNC(=O)c3ccc(NC(=O)c4ccc(Cl)cc4)cc3)CC2)ccc2ccccc12

target: Protein kinase 7 (PK7), Plasmodium falciparum 3D7 (PF3D7_0213400) (UniProt Q7YTF7); test: inhibition of Plasmodium PK7 catalytic activity – biochemical, TCAMS antimalarial set, Kinase-Glo luminescence (AID 1159587); conditions: recombinant PfPK7, Kinase-Glo ATP depletion luminescence
Sequence (Q7YTF7 1-343): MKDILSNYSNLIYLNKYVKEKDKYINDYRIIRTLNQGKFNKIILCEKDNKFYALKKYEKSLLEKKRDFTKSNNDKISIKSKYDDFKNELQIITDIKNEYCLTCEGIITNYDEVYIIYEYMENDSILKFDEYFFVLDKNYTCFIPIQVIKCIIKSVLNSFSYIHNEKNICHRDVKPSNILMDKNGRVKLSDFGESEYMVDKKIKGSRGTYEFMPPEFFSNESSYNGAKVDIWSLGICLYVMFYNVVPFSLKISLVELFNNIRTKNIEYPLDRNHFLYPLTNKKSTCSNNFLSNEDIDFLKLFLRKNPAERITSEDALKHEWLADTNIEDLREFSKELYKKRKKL

outcome, inactive:
CN1CCN(CCCN(Cc2ccc(-c3cccc(CNCc4ccc5c(c4)OCO5)c3)cc2)C(=O)NC2CCCCC2)CC1
Cc1[nH]c(C)c(-c2ccc(CCc3ccc(F)cc3F)cc2)c(=O)c1Cl
Cc1cc(OCCCN2CCC(NS(=O)(=O)c3cccc(Br)c3)CC2)c2ccccc2n1
CC(C)NCc1ccc(-c2cccc(NC(=O)c3cccc(C#N)c3)c2)cc1
CC(C)C[C@H](NC(=O)c1cc2ccccc2s1)C(=O)N[C@H]1CCN(Cc2ccc(OCCN3CCNCC3)c3ccccc23)C1
COc1ccc(OCCCCON2C(N)=NC(N)=NC2(C)C)cc1
Cc1ccc(C(=O)Nc2ccc(Cl)c(N3CCN(CCc4ccccc4)CC3)c2)cc1
Cc1ccc(C(C(=O)Nc2ccc(N3CCNCC3)c(Cl)c2)c2ccccc2)cc1 (stereo not given)
COc1cc(CNCCCCCCNCc2cc(OC)cc3ccccc23)c2ccccc2c1
COc1cc(C(=O)N2CC[C@@H](CCN3CCC4(CC3)CN(S(C)(=O)=O)c3ccccc34)C[C@H]2Cc2ccc(Cl)c(Cl)c2)cc(OC)c1OC
Cc1ccc2c(NN=CC=Cc3ccccc3)cc(C)nc2c1
OCCN1CCN(Cc2ccc(-c3ccc(-c4nc5ccc(C(F)(F)F)cc5[nH]4)s3)cc2)CC1
NC1=NC2(CCCCC2)N(OCCCOc2cccc3ccccc23)C(N)=N1
Cc1cccc2[nH]c(-c3cccc(-c4ccc(NC(=O)Cc5ccon5)cc4)c3)nc12
COc1ccc2nccc([C@@H](O)CN3CCC(NC(=O)c4cc5ccccc5[nH]4)CC3)c2c1
O=C(NCCc1ccc(Cl)c(Cl)c1)C1CCCN(C(=O)c2ccc(O)c(-c3ccc(Cl)c(Cl)c3)c2)C1 (stereo not given)
CCCc1cc(Cc2cnc(N)nc2N)cc(CCC)c1OCCCCCC(=O)OCC
CCCCc1ccc(-c2ccc(-c3c(C)[nH]c(C)c(Br)c3=O)cn2)cc1
Cc1cc(NN=Cc2ccccn2)c2cc(C(F)(F)F)ccc2n1
O=C(Nc1ccsc1)Nc1cccc(-c2cccc(-c3nc4ccc(C(F)(F)F)cc4[nH]3)c2)c1
COc1cc(NC(=O)C(c2ccc(Cl)cc2)C(C)C)cc(OC)c1 (stereo not given)
CC(C)(C)C1CC(=O)C[C@@H]2C(=O)N(c3ccc(Br)cc3)C(=O)[C@H]12 (stereo not given in full)
COc1ccc(O)c(C(=O)c2cc(C(=O)NC3CCCCC3)c(=O)n(C3CCCCC3)c2)c1
COc1ccccc1NC(=O)Nc1ccc(-c2ccc(-c3nc4c(C)cccc4[nH]3)s2)cc1
COc1cc2c(C3CCN(CC4CCC(NC(=O)/C=C/c5ccc(Cl)c(Cl)c5)CC4)CC3)c[nH]c2cn1 (stereo not given)
COCC(C)n1c(SCC(=O)Nc2cc(C(F)(F)F)ccc2Cl)nc2ccccc2c1=O (stereo not given)
COc1ccc(-n2cc(CNCCCn3ccnc3)c(-c3cccc(F)c3)n2)cc1
COc1cc(Cc2cnc(N)nc2N)cc(OCCCCC2SC(=O)NC2=O)c1OC (stereo not given)
COc1ccc2nccc([C@@H](O)CN3CCC(NCc4nc5cc(F)ccc5o4)CC3)c2c1
N=C(N)c1cc(Br)cc(NC(=O)Nc2cc(Br)cc(C(=N)N)c2)c1
CS(=O)(=O)c1ccc(CNCc2ccc(-c3cccc(-c4nc5ccc(F)cc5[nH]4)c3)cc2)cc1
CC(C)(C)c1ccc(NC(=O)c2cccc(CN3CCN(Cc4cccc(O)c4)CC3)c2)cc1
COc1cc(C(=O)NC2CCN(Cc3ccccc3)CC2)ccc1-c1cc2cc(Cl)c(Cl)cc2[nH]1
COc1cc(NC(=O)c2sc(-c3ccc(Cl)cc3)cc2NC(=O)CN2CCCC2)ccc1OCCN1CCCC1
O=[N+]([O-])c1ccc(Nc2nc(NN=Cc3ccc(-c4ccc([N+](=O)[O-])cc4)o3)nc(Nc3ccccc3)n2)cc1
CN1CCN(CCCN(Cc2ccc(-c3cccc(CNC4CCCC4)c3)cc2)C(=O)/C=C/c2ccccc2)CC1
CC(C)(C)c1ccc(CN2CCCCC(NC(=O)c3cc(-c4cccc(Cl)c4)cs3)C2)cc1 (stereo not given)
O=C(NCc1cccc(F)c1)Nc1cccc(-c2ccc(-c3nc4ccc(F)cc4[nH]3)cc2)c1
CCCCCC(=O)N1CCOC(CCN2CCc3c(c4ccccc4n3C)C2)(c2ccc(Cl)c(Cl)c2)C1 (stereo not given)
CC(=O)Oc1c(C2CCN(CCCCNC(=O)c3ccc(NC(=O)c4ccc(Cl)cc4)cc3)CC2)ccc2ccccc12
